PubChem BioAssay AID1159580 (chemical genetic matrix, 2015)
Out of some 5,500 compounds screened, about 2,000 (36%) were called active. Roughly 18% stayed inconclusive and do not appear here. No stated cut-off is given here; in the data, active means normalized growth mostly below about 0.91 (no sharp cut-off); inconclusive means no clear call, values can overlap the other calls; inactive means mostly above about 0.92. The list shows a part of the results.

Assay: chemical genetic growth profiling, strain panel (AID 1159580);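 further: tested at 20 µM; growth read once vehicle control cultures reached saturation at 30 °C; 1 = growth at the plate median or of vehicle wells; lower values mean less growth of the strain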
Details: growth OD

Measured: normalized growth

C1CCN(CCC2CCCCN2)CC1 (stereo not drawn)
inactive: S. cerevisiae deletion strains, locus YAL013W, strain DEP1, hits give low values 0.999 | S. cerevisiae deletion strains, locus YBR229C, strain ROT2, hits give low values 1.01 | S. cerevisiae deletion strains, locus YDL101C, strain DUN1, hits give low values 0.995 | S. cerevisiae deletion strains, locus YDL134C, strain PPH21, hits give low values 1 | S. cerevisiae deletion strains, locus YDR150W, strain NUM1, hits give low values 0.936 | S. cerevisiae deletion strains, locus YEL061C, strain CIN8, hits give low values 1.02 | S. cerevisiae deletion strains, locus YGR078C, strain PAC10, hits give low values 1 | S. cerevisiae deletion strains, locus YHR030C, strain SLT2, hits give low values 1.08 | S. cerevisiae deletion strains, locus YHR087W, strain rtc3, hits give low values 1 | S. cerevisiae deletion strains, locus YJR043C, strain POL32, hits give low values 1 | S. cerevisiae deletion strains, locus YJR075W, strain HOC1, hits give low values 0.998 | S. cerevisiae deletion strains, locus YKL190W, strain CNB1, hits give low values 0.998 | S. cerevisiae deletion strains, locus YLR039C, strain RIC1, hits give low values 1.01 | S. cerevisiae deletion strains, locus YLR058C, strain SHM2 (second series), hits give low values 1.01 | S. cerevisiae deletion strains, locus YLR085C, strain ARP6, hits give low values 1.01 | S. cerevisiae deletion strains, locus YLR262C, strain YPT6, hits give low values 1 | S. cerevisiae deletion strains, locus YML094W, strain GIM5, hits give low values 1.01 | S. cerevisiae deletion strains, locus YMR219W, strain ESC1, hits give low values 1 | S. cerevisiae deletion strains, locus YMR263W, strain SAP30, hits give low values 1.01 | S. cerevisiae deletion strains, locus YNL153C, strain GIM3, hits give low values 1 | S. cerevisiae deletion strains, locus YNL298W, strain CLA4 (second series), hits give low values 0.981 | S. cerevisiae deletion strains, locus YNL322C, strain KRE1, hits give low values 0.995 | S. cerevisiae deletion strains, locus YNR030W, strain Alg12, hits give low values 0.996 | S. cerevisiae deletion strains, locus YOL006C, strain TOP1, hits give low values 0.964 | S. cerevisiae deletion strains, locus YPL055C, strain LGE1, hits give low values 0.967 | S. cerevisiae deletion strains, locus YPL241C, strain CIN2, hits give low values 0.993 | S. cerevisiae deletion strains, locus YPR135W, strain CTF4, hits give low values 1.08 | S. cerevisiae strains, strain wild type, hits give low values 0.996
